For 40 molecules, Potency results are on record in PubChem BioAssay (NCATS).

Inconclusive results are not listed. Entries that show only a call come without a potency. Calls of active or inactive are those of the source. Calls follow the shape of the dose curve; as a rule, active = well fitted cell-killing curve with a large enough effect; inconclusive = small, poorly fitted or top-dose-only effect; inactive = flat fitted curve, though single readings scatter.

A short description of the test: qHTS of pediatric cancer cell lines to identify multiple opportunities for drug repurposing: Primary screen for control Hh wild type fibroblast cells (AID 1347106).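 Also: a drop in luminescence marks cytotoxicity and a rise apparent proliferation; nearly all actives have a fitted effect of over 55% in size.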 The settings on record: Hh wild-type fibroblast viability, CellTiter-Glo luminescence, 48 h; series mostly up to 46 µM. The source says: Drug repurposing or repositioning has been offered as a strategy for drug development in oncology programs. This approach has special potential for childhood cancers and other rare or orphan diseases, where the expected return on new drug development has been a disincentive to pharmaceuticals.
In this project we exploit the poly-pharmacology of drugs to discover new indications via phenotypic screening of a panel of 19 well-characterized cell lines derived from solid tumors seen in children and adolescents. The goal is to identify approved drugs with previously unrecognized anticancer properties that has the potential to reveal new mechanisms and biological processes involved in carcinogenesis or drug resistance. We employed a titration-based paradigm (quantitative high-throughput screening or qHTS), where all compounds were tested at multiple concentrations for their effect on cell viability. Concentration-response curves (CRCs) were derived directly from the primary screen, and both potency and efficacy values were used to identify compounds with robust bioactivity profiles. We screened the NIH Chemical Genomics Center (NCGC) Pharmaceutical Collection (NPC) and Mechanism Interrogation Plate (MIPE) small molecule collections of approved and investigational compounds against these cell lines; and measured metabolically active cells after 48 hours of compound treatment as a proxy for cell viability.
Assay Submitter: Nathalia J. Martinez, National Center for Advancing Translational Sciences, National Institutes of Health, Rockville, MD, USA; email: natalia.martinez@nih.gov
[1] Shen, M et al. Quantitative high-throughput phenotypic screening of pediatric cancer cell lines identifies multiple opportunities for drug repurposing. Oncotarget 2017 Dec 19;9(4):4758-4772. PMID 29435139.
The cells were obtained from University of North Carolina (UNC), Pediatric Preclinical Testing Program (PPT), and Coriell Institute (CI).
qHTS cell viability assay:
Cells were assayed in growth media at a density of 500-1,000 cells/well. Five microliters of cells were dispensed into 1,536-well, white, solid-bottom, TC-treated plates (Greiner Bio One) using a multidrop dispenser and incubated at 37 degrees C, 5% CO2, under a humidified atmosphere for 5 hours. Twenty-three nanoliters of compounds and controls (neutral control DMSO or positive control bortezomib at final concentration of 2.3 µM) were subsequently transferred by Kalypsys pintool. For primary screens, the MIPE collection was tested at 11-point dilutions (final concentrations range from 0.78 nM to 46 µM) and the NPC collection at 8-point dilutions (final concentrations range from 0.59 nM to 46 µM). Compounds tested in follow-up screens were assayed at 11-point dilutions. Cells were incubated for 48 hours, followed by addition of 3 µL of CellTiter-Glo (Promega). After a 15 min incubation at room temperature, samples were analyzed for luminescence intensity using a ViewLux High-throughput CCD imager equipped with clear filters.
Regarding `CCCCNc1cc(C(=O)O)cc(S(N)(=O)=O)c1Oc1ccccc1`, the Potency entry is “inactive”.

As to `CCN(c1ccccc1)c1cc(NC)[n+](C)c(C)n1`, the Potency entry is “inactive”. For `NC(=O)c1cnccn1` the value was “inactive”; for `Cc1ccc(NC(=O)c2cccc(C(C)(C)C#N)c2)cc1Nc1ccc2ncn(C)c(=O)c2c1`, “inactive”; for `CC(C)NCC(O)COc1ccc(COCCOC(C)C)cc1` (stereo not given), “inactive”.

For the molecule `O=C(Nc1nc2ccccc2n1CCN1CCOCC1)c1cccc([N+](=O)[O-])c1`, the Potency entry is “inactive”. Turning to `O=C(Nc1cccnc1)N1CCC(Cc2cccc(Oc3ccc(C(F)(F)F)cn3)c2)CC1`, the Potency result was “inactive”. For `O=C(C1CC1)N1CC[C@@H](Cn2c(-c3ccc(-c4ccc5occc5c4)cc3)nc3cnccc32)C1` the value was “inactive”.

Consider `CCOC(=O)N[C@@H]1CC[C@@H]2[C@@H](C1)C[C@H]1C(=O)O[C@H](C)[C@H]1[C@@H]2C=Cc1ccc(-c2cccc(F)c2)cn1`, for which the Potency result was “inactive”. Next, `COc1cc(F)c(F)c(Nc2ccc(I)cc2F)c1NS(=O)(=O)C1(C[C@H](O)CO)CC1`: “inactive”; `CNCc1ccc(-c2[nH]c3cc(F)cc4c3c2CCNC4=O)cc1`: “inactive”; `Cc1cnc(Nc2ccc(OCCN3CCCC3)cc2)nc1Nc1cccc(S(=O)(=O)NC(C)(C)C)c1`: “inactive”. For `COCCNCCCn1c(C(=O)CF)c(-c2ccc(C)cc2)c2c(N)ncnc21` the value was “inactive”; for `O=C1CCCC2=C1C(c1[nH]ncc1Cl)N=C(Nc1nc3ccccc3o1)N2` (stereo not given), “inactive”; for `CCn1cc(C(=O)O)c(=O)c2cc(F)c(N3CCNC(C)C3)c(F)c21` (stereo not given), “inactive”. For `Oc1ccc(C2CNCCc3c2cc(O)c(O)c3Cl)cc1` (stereo not given) the value was “inactive”; for `Cc1c(CCOc2ccc(C(=O)O)cc2)c2cc(Cl)ccc2n1C(c1ccccc1)c1ccccc1`, “inactive”. `OCCC#Cc1nc(-c2ccc(F)cc2)c(-c2ccncc2)n1CCCc1ccccc1`: the Potency entry is “inactive”. Next, `Cc1ccnc(NS(=O)(=O)c2ccc(NC(=O)Nc3ccc(S(=O)(=O)Nc4nccc(C)n4)cc3)cc2)n1`: “inactive”.

Consider `CCc1ccc(CCOc2ccc(CC3SC(=O)NC3=O)cc2)nc1` (stereo not given), for which the Potency result was “inactive”. Next, `CC(C)(C)OC(=O)CN(Cc1ccc(Cl)cc1)Cc1ccc([N+](=O)[O-])s1`: “inactive”. Next, `Nc1nc2ccc(OC(F)(F)F)cc2s1`: “inactive”.

As for `C1COC(NC(C2CC2)C2CC2)=N1`, the Potency result was “inactive”. Next, `CC(C)OC(=O)C1=CN(C(=O)c2ccc(F)c(F)c2)CC(C)(C)c2c1[nH]c1ccccc21`: “inactive”; `COc1ccc(CCN2CCN(CCCc3ccccc3)CC2)cc1OC`: “inactive”; `Clc1ccc(Nc2nnc(Cc3ccncc3)c3ccccc23)cc1`: “inactive”.

In the case of `CCN(CC)CCCC(C)Nc1nc(C)cc(Nc2ccc3nc(C)cc(N)c3c2)n1` (stereo not given), the Potency result is “inactive”.

With `Cc1ccccc1C(C(=O)NC1CCCC1)N(C(=O)Cn1cnc2ccccc21)c1cccc(F)c1` (stereo not given), the Potency result was “inactive”. `COc1c(Cl)cc2c([nH]c3cnccc32)c1NC(=O)c1cccnc1C`: the Potency result was “inactive”. For `CCOc1cc(C=C2C(=O)N(c3ccccc3)N=C2C)cc(Cl)c1OCC(=O)OC` the value was “inactive”; for `CC(=O)Oc1ccccc1C(=O)O`, “inactive”; for `CCOc1ccc(Cc2cc([C@@H]3O[C@H](CO)[C@@H](O)[C@H](O)[C@@H]3O)ccc2Cl)cc1`, “inactive”. For `CCOc1cc(N2CCC(O)CC2)ccc1Nc1ncc2c(n1)N(C)c1ccccc1C(=O)N2C` the value was “inactive”; for `Cc1cc(Nc2nc(N[C@@H](C)c3ncc(F)cn3)ncc2Cl)n[nH]1`, “inactive”.

For the molecule `CC1(C)CNc2cc(NC(=O)c3cccnc3NCc3ccncc3)ccc21`, the Potency result is “inactive”. For `O=C1CCc2cc(OCCCCc3nnnn3C3CCCCC3)ccc2N1` the value was “inactive”. In the case of `N#Cc1ccc(C(c2ccc(C#N)cc2)n2cncn2)cc1`, the Potency entry is “inactive”.

Consider `CC(c1cc2ccccc2s1)N(O)C(N)=O` (stereo not given), for which the Potency entry was “inactive”. As to `OC[C@H](Cc1ccccc1)Nc1nc(Oc2ccc3c(c2)CCC3)nc2c1ncn2Cc1ccc(-c2ccccc2)cc1`, the Potency result was “inactive”. Next, `Cc1[nH]c(=O)c(C#N)cc1-c1ccncc1`: “inactive”.
